Test results from the supplement of paper PMC10849652.
About 8,800 targets were measured; listed, in parts, are those with a hit and a random draw of the rest. About 0.5% of all pairs of compound and target were hits.

compound: C1CCN(C1)C(=O)NC2=CC=CC(=C2)NC3=NC=C(C(=N3)NCCC4=CN=CN4)Br; assay: log2 fold change, soluble protein after heating vs DMSO (PISA); higher = thermal stabilisation; K562 lysate, 10 uM; active = over 0.2 and 3.5 SD of the protein, either way, in both replicates (recomputed)
Outline: (§1)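 Log-two fold change in thermal stability relative to solvent controls is reported from duplicates. For each sample, crude K562 extract from dounce-homogenised pellets in PBS pH 7.4 with 1 mM MgCl2, at 1 mg/mL protein, was treated with 10 μM compound for 30 min. Aliquots heated for 3 min across 48°C-58°C were pooled, brought to 0.5% NP-40 at 4°C and cleared at 21,000xg for 90 min. The supernatant was quantified by TMTpro 16plex LC-MS/MS with channel sums equalised.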

Chain of UniProt Q15418 (Q15418 whole entry, looked up): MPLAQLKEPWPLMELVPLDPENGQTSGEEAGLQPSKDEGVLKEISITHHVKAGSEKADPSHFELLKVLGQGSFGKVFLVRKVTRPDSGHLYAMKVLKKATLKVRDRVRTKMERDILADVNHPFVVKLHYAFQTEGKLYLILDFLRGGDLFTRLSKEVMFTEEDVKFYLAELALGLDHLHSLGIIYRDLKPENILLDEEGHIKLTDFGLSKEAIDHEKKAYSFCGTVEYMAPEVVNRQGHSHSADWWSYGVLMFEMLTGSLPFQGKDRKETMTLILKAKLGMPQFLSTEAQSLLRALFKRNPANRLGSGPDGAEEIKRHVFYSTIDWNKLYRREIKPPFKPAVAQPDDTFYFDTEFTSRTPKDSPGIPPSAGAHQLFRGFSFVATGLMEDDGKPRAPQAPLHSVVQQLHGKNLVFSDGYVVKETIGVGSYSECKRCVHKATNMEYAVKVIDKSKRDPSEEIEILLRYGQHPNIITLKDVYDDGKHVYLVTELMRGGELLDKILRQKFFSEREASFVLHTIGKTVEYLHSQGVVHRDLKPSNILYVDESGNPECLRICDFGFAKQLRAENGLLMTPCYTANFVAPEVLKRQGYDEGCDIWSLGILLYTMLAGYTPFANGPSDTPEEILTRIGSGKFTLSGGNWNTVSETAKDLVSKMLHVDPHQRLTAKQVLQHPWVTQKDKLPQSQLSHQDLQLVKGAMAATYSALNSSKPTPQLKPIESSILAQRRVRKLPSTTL
Chain of UniProt P31040 (P31040 whole entry, looked up): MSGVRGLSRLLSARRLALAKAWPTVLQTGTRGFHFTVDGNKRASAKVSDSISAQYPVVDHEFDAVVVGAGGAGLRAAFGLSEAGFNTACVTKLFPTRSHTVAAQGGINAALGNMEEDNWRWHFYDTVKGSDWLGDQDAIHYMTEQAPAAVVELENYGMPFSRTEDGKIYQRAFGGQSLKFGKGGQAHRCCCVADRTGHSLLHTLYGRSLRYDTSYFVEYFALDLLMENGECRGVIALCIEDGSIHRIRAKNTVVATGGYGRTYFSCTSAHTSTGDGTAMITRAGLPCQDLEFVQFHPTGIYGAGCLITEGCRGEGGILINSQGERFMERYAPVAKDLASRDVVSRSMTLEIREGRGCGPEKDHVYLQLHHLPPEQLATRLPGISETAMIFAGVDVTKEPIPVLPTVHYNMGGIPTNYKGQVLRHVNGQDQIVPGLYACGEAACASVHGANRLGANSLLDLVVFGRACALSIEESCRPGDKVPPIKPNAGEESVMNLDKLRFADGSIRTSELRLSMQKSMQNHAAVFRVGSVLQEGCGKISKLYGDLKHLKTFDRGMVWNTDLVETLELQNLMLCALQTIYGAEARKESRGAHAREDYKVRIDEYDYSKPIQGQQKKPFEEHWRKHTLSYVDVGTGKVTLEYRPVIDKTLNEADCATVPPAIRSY
Chain of UniProt Q15287 (Q15287 whole entry, looked up): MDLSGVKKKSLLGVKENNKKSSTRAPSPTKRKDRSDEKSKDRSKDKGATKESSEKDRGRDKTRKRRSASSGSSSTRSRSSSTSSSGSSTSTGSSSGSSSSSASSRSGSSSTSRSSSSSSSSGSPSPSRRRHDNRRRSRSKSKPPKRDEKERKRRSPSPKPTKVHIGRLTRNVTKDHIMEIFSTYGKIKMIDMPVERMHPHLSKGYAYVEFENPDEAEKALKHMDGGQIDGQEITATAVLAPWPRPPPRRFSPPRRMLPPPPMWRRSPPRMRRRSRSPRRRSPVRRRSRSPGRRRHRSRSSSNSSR
Chain of UniProt Q9NW64 (Q9NW64 whole entry, looked up): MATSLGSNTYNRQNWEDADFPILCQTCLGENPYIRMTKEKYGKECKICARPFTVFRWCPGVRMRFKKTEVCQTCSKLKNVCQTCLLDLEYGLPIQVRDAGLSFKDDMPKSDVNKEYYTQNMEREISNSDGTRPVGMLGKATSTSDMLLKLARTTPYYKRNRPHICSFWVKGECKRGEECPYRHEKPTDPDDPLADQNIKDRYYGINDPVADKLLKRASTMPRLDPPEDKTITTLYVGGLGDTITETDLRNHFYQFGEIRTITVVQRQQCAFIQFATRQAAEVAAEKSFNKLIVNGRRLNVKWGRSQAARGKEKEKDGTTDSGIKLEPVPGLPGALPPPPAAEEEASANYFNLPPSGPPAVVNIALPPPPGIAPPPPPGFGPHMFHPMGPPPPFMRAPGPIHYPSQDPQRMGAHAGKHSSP
Chain of UniProt Q8WWV3 (Q8WWV3 whole entry, looked up): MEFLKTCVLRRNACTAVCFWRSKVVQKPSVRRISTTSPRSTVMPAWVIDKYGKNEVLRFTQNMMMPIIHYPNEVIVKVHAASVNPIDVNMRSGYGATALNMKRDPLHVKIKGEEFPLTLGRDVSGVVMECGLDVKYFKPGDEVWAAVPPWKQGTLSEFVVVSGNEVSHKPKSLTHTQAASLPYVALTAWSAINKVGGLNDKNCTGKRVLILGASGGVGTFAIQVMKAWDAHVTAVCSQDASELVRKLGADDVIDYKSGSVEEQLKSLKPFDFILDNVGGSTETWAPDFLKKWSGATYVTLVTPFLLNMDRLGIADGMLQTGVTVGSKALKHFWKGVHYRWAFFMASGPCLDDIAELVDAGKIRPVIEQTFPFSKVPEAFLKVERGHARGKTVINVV
Chain of UniProt Q13464 (Q13464 whole entry, looked up): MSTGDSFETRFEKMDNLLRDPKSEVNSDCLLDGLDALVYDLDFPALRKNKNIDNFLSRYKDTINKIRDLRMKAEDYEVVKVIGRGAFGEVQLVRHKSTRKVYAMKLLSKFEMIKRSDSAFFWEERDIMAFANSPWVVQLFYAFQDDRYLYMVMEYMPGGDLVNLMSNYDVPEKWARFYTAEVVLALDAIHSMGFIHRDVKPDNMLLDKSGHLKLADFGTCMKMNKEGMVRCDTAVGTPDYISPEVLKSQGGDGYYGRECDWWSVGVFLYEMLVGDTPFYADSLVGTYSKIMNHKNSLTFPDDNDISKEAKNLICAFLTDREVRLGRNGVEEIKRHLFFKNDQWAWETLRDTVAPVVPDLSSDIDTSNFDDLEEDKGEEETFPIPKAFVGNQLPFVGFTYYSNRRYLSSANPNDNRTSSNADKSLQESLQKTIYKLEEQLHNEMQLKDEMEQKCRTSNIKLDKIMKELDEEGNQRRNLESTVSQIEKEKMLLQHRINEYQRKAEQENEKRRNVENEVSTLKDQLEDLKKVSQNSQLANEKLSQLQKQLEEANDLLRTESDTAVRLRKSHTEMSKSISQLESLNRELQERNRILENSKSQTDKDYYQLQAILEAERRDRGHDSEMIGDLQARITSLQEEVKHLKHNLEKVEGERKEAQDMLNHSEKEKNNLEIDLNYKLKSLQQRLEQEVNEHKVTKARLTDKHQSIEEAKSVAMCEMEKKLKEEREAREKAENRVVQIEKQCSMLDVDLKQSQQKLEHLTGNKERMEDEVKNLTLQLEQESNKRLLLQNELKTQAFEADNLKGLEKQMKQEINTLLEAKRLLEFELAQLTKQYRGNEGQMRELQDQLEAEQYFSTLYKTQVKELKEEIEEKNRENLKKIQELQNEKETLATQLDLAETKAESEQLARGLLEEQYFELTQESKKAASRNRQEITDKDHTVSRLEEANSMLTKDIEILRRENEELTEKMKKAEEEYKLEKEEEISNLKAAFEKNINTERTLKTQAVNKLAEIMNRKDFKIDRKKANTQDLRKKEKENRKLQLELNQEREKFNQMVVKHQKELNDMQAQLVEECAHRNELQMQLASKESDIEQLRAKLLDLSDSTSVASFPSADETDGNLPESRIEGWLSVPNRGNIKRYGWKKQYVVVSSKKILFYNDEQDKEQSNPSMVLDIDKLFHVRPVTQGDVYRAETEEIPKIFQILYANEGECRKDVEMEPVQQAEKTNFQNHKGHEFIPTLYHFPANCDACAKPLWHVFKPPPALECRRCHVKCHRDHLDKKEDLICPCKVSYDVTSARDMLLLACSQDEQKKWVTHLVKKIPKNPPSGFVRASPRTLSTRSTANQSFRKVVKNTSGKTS
Chain of UniProt Q8NBX0 (Q8NBX0 whole entry, looked up): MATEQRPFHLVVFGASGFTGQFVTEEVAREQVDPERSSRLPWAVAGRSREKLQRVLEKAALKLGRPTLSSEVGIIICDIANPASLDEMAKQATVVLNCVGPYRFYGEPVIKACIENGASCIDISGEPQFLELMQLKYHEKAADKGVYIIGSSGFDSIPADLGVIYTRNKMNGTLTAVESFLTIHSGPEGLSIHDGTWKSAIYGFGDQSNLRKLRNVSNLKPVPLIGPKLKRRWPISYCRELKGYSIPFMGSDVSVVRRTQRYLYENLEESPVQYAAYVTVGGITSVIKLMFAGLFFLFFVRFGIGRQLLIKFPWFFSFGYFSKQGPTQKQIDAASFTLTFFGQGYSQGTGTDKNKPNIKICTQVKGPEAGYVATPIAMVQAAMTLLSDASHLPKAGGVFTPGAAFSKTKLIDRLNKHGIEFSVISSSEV
Chain of UniProt Q9H0R6 (Q9H0R6 whole entry, looked up): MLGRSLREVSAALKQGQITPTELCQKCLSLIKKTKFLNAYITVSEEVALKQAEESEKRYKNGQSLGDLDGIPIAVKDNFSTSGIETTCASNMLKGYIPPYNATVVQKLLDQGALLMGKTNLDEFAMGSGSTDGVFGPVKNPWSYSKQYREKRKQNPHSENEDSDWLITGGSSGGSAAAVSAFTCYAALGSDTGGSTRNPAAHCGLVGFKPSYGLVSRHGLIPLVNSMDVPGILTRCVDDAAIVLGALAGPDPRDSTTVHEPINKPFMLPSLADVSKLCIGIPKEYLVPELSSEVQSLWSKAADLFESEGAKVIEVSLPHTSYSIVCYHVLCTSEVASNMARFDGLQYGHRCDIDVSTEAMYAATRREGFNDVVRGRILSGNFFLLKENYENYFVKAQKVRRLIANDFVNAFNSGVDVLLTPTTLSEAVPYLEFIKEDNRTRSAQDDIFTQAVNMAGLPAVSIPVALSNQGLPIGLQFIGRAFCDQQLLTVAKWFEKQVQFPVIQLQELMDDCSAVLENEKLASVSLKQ

log2 fold change, inactive:
RNPS1 (UniProt Q15287) -0.016, RAI14 isoform 2 (UniProt Q9P0K7) 0, SDHA (UniProt P31040) -0.009, SCCPDH (UniProt Q8NBX0) -0.03, RPS6KA1 (UniProt Q15418) -0.009, RBM22 (UniProt Q9NW64) -0.02, RPS26P11 (UniProt Q5JNZ5) -0.045, RTN4IP1 (UniProt Q8WWV3) 0.033, ROCK1 (UniProt Q13464) 0.008, RPL8 (UniProt P62917) 0.019, RPL36AL (UniProt Q969Q0) 0.049

compound: C1CN(CCC1(CC2=CC=C(C=C2)Cl)N)C3=NC=NC4=C3C=CN4; assay: as above
Outline: as §1

log2 fold change, inactive:
SEC62 (UniProt Q99442) -0.009, RPL28 (UniProt P46779) 0, SBF1 isoform 4 (UniProt O95248) -0.026, SEC16A isoform 5 (UniProt O15027) 0.002, SEH1L isoform 1 (UniProt Q96EE3) 0.026, RDH14 (UniProt Q9HBH5) -0.057, RFC3 (UniProt P40938) 0.049, RAB1B (UniProt Q9H0U4) 0.003, RRAGA (UniProt Q7L523) 0.005, RAB3IL1 (UniProt E9PK89) -0.12, RBM42 (UniProt Q9BTD8) -0.014, RBSN (UniProt Q9H1K0) 0.063, RAC2 (UniProt P15153) -0.036, RSU1 (UniProt Q15404) -0.027, RPL37A (UniProt P61513) -0.035, QRSL1 (UniProt Q9H0R6) 0.022, RBBP8 isoform 2 (UniProt Q99708) -0.032, RASA2 (UniProt Q15283) 0.028, RIOK3 (UniProt O14730) -0.006, RMC1 (UniProt Q96DM3) 0.035, RPS6KB1 (UniProt P23443) 0.027, RCAN1 (UniProt P53805) 0.016, RNF40 (UniProt O75150) 0.024, RNPS1 (UniProt Q15287) -0.073, RAI14 isoform 2 (UniProt Q9P0K7) -0.018, SDHA (UniProt P31040) 0.004, SCCPDH (UniProt Q8NBX0) 0.026, RPS6KA1 (UniProt Q15418) 0.06, RBM22 (UniProt Q9NW64) 0.009, RPS26P11 (UniProt Q5JNZ5) 0.008, RTN4IP1 (UniProt Q8WWV3) -0.016, ROCK1 (UniProt Q13464) 0.075, RPL8 (UniProt P62917) -0.085, RPL36AL (UniProt Q969Q0) -0.05

compound: C1COCCN1CCN2C3=CC=CC=C3N=C2NC(=O)C4=CC(=CC=C4)[N+](=O)[O-] [IRAK-1-4 Inhibitor I]; assay: as above
Outline: as §1

log2 fold change, inactive:
SEC62 (UniProt Q99442) 0.042, RPL28 (UniProt P46779) -0.02, SBF1 isoform 4 (UniProt O95248) -0.002, SEC16A isoform 5 (UniProt O15027) -0.005, SEH1L isoform 1 (UniProt Q96EE3) 0.031, RDH14 (UniProt Q9HBH5) 0.018, RFC3 (UniProt P40938) 0.028, RAB1B (UniProt Q9H0U4) 0.055, RRAGA (UniProt Q7L523) 0.026, RAB3IL1 (UniProt E9PK89) 0.109, RBM42 (UniProt Q9BTD8) 0.049, RBSN (UniProt Q9H1K0) 0.025, RAC2 (UniProt P15153) 0.024, RSU1 (UniProt Q15404) 0, RPL37A (UniProt P61513) -0.023, QRSL1 (UniProt Q9H0R6) -0.01, RBBP8 isoform 2 (UniProt Q99708) 0.033, RASA2 (UniProt Q15283) -0.003, RIOK3 (UniProt O14730) 0.016, RMC1 (UniProt Q96DM3) 0.006, RPS6KB1 (UniProt P23443) 0.028, RCAN1 (UniProt P53805) -0.024, RNF40 (UniProt O75150) -0.008, RNPS1 (UniProt Q15287) 0.023, RAI14 isoform 2 (UniProt Q9P0K7) -0.028, SDHA (UniProt P31040) 0.011, SCCPDH (UniProt Q8NBX0) 0.016, RPS6KA1 (UniProt Q15418) -0.036, RBM22 (UniProt Q9NW64) 0.018, RPS26P11 (UniProt Q5JNZ5) 0.001, RTN4IP1 (UniProt Q8WWV3) 0.011, ROCK1 (UniProt Q13464) 0.004, RPL8 (UniProt P62917) -0.005, RPL36AL (UniProt Q969Q0) -0.109
